Bioassay records as filed in PubChem.
BoNT F protease = BoNT/F light chain protease inhibitors, primary screen, biochemical, flow cytometry, MLPCN library; hit rate 0.22% among 360,000; inhibition, % at 10 µM; Botulinum neurotoxin type F light chain protease (Clostridium botulinum); Multiplex microsphere protease cleavage assay; in the data active = inhibition above about 35%, passing the limit was not always enough; inconclusive = no clear call, values can overlap the other calls; also: plate controls were buffer without enzyme for full effect and enzyme alone for no effect
MazEF act = activators of E. coli MazEF toxin-antitoxin RNase, primary screen, biochemical, fluorescence, uHTS | activation, % at 20 µM | AID 504720, 2011 | hit rate 0.32% among 350,000 | Endoribonuclease toxin MazF (Escherichia coli (strain K12)), P0AE70 | FAM/BHQ RNA-DNA oligo cleavage fluorescence, 5 h; in the data active = activation above about 50%
Anthrax LF prot = Bacillus anthracis LF protease inhibitors, primary screen, biochemical, multiplex microsphere, MLPCN library | Lethal factor (Bacillus anthracis), P15917 | multiplex microsphere protease cleavage assay | inhibition, % at 10 µM | hit rate 0.12% among 360,000; also: plate controls were buffer without enzyme for full effect and enzyme alone for no effect
Target sequence (P15917 whole entry, looked up): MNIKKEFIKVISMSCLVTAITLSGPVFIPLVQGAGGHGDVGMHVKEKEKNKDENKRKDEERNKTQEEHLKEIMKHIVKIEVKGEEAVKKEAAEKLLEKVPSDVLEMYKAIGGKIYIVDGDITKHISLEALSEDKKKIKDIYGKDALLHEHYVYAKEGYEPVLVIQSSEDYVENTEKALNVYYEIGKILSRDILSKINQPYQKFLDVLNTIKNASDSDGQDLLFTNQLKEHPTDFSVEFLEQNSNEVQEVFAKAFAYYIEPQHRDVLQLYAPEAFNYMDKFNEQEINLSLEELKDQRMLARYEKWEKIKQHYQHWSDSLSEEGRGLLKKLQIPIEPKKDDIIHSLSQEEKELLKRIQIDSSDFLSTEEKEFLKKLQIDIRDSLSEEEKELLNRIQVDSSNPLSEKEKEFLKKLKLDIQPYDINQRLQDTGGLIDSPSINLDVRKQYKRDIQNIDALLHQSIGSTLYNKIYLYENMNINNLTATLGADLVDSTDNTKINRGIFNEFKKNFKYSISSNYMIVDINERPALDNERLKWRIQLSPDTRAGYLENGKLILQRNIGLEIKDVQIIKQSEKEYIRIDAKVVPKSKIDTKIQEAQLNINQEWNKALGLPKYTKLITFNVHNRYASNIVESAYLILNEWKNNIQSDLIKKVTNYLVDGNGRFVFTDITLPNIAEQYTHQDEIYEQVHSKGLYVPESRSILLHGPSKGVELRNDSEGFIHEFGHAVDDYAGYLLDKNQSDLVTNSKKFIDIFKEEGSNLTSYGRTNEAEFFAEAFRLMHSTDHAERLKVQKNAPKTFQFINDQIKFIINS
BoNT A protease = BoNT/A light chain protease inhibitors, primary screen, biochemical, flow cytometry, MLPCN library; AID 588499, 2011; multiplex microsphere protease substrate cleavage; inhibition, % at 10 µM; hit rate 0.17% among 360,000; Botulinum neurotoxin type A light chain protease (Clostridium botulinum A str. ATCC 3502); also: plate controls were buffer without enzyme for full effect and enzyme alone for no effect
BH1578 lux ind = inducers of Vibrio cholerae quorum light production without autoinducers, primary screen, BH1578 luxS cqsA deficient, single point; V. cholerae BH1578 lux reporter, luminescence, 6 h; activation, % at 18.7 µM; hit rate 0.16% among 350,000; AID 588436, 2011; in the data active = activation mostly above about 9.7%, no sharp cut-off; inconclusive = no clear call, values can overlap the other calls; inactive = mostly below about 3.7%
Bead autofluor = flagged as autofluorescent in microsphere protease counterscreen; compound autofluorescence counterscreen, microsphere flow cytometry; stronger effect = higher value; fluorescence intensity (test concentration not listed); hit rate 3.1% among 360,000; in the data active = fluorescence intensity above about 16000; inconclusive = no clear call, values can overlap the other calls
An asterisk follows results filed as active; i = inactive; ? = inconclusive; / = not tested or not shown; + = active, no number. In the library only some 3.9% were active in any assay of this set; here they are far more common. Rule as the data show it, unless noted: active = inhibition above about 30%; inconclusive = no clear call, values can overlap the other calls; inactive = below that.

SMILES	BoNT F protease	MazEF act	Anthrax LF prot	BoNT A protease	BH1578 lux ind	Bead autofluor
Cc1ccc(N2C(=O)C3Sc4[nH]c(=O)sc4C(c4ccccc4)C3C2=O)cc1 (centres undefined)	0	-3	3	0	+	2879
Cc1cc(C)cc(NC(=O)C2CCCN(c3nc(C)cc(C)n3)C2)c1 (centres undefined)	-3	-15	-9	-1	0	22398*
CCOc1cc(C(=O)Nc2ncn[nH]2)cc(OCC)c1OCC	3	-19	-4	1	i	4727
Cc1ccc(OCCNC(=O)c2cccc(S(=O)(=O)NCc3ccccc3)c2)cc1	0	2	-1	1	i	6824
CC(C)C[C@H]1CN(CCCC[C@H]2CNC(=O)C(=O)N2CCc2ccc(O)cc2)C(=O)C(=O)N1Cc1ccccc1	7	/	4	1	/	5506
Cc1ccc(NC(=O)NCCCN2CCCC2=O)cc1C	3	0	-6	-2	0	4794
CCn1cc(C(=O)NCCCN2CCCC2)c(=O)c2cc(S(=O)(=O)N3CCc4ccccc4C3)ccc21	-6	22	-3	0	0	6193
CCN(CC)C(=O)C1CCCN(Cc2ccccc2C(F)(F)F)C1 (centres undefined)	0	4	-2	0	i	23390*
N#CCSc1nnc(-c2ccc(S(=O)(=O)N3CCOCC3)cc2)n1CC1CCCO1 (centres undefined)	-6	-15	-6	?	i	22267*
O=C(Nc1ccc(CN2CCCCC2)cc1)c1ccc2c(c1)OCO2	-1	7	1	0	i	20600*
CCOC(=O)C(CC)n1cnc2c(nnn2-c2ccc(OC)cc2)c1=O (centres undefined)	7	1	-10	7	0	17635*
C[C@H](CO)N1C[C@H](C)[C@H](CN(C)Cc2ccncc2)Oc2ncc(Br)cc2C1=O	5	12	-8	0	-1	2936
COc1cccc(N2CCN(Cc3cccc(Cl)c3)CC2)c1	-6	5	-5	?	i	24340*
O=C(O)c1ccccc1-c1ccc(/C=C/c2cc(C(F)(F)F)[nH]c(=O)n2)o1	-4	745*	-5	-1	-1	3632
Cc1nnc2c3ccccc3c(-c3cccc4ccccc34)nn12	8	9	-6	?	i	19934*
CCCOc1ccc(-c2nnn(CC(=O)OCC)n2)cc1	-1	-4	-6	-1	i	22991*
O=C1OC(COc2ccc(Br)cc2)CN1c1ccccc1 (centres undefined)	-8	-8	-1	0	i	5855
CCCNC(=O)Cn1cnc2sc(C(=O)N3CCN(c4ccc(F)cc4)CC3)c(C)c2c1=O	1	-1	-1	0	i	20571*
Cc1cc(NC(=O)CSc2nnc(-c3cccnc3)n2Cc2ccccc2)no1	2	3	-3	-2	i	3939
COc1ccc(C(=O)Nc2nnc(C)s2)cc1S(=O)(=O)N1CCOCC1	3	1	1	-2	0	6041
CCc1nnc2n1N=C(c1ccc(OC)cc1)CS2	-10	9	-4	-3	-2	17512*
CN(CC(=O)Nc1nc2ccccc2s1)S(=O)(=O)c1ccc(Br)cc1	4	-15	0	3	i	21220*
N[C@@H](Cc1c[nH]c2ccccc12)c1nnc(SCc2ccc(F)cc2)o1	-4	7	-3	?	i	24676*
Cc1noc(C)c1C(=O)Nc1nc(C23CC4CC(CC(C4)C2)C3)cs1	-1	6	0	0	-3	23212*
COc1cc2c(cc1OC)[C@@H](NC(=O)CCC1CCCCC1)[C@H](O)C2	2	1	-7	-1	i	3684
SMILES	BoNT F protease	MazEF act	Anthrax LF prot	BoNT A protease	BH1578 lux ind	Bead autofluor
Cc1ccccc1OCC1CNC(=O)O1 (centres undefined)	0	-4	2	0	-1	2006
CCSc1nnc(NC(=O)[C@@H](NC(=O)c2ccc(C(C)(C)C)cc2)C(C)C)s1	1	0	-1	0	i	2144
O=C(CNC(=O)Cc1ccccc1)NCC(=O)OCc1ccc(C(=O)c2ccccc2)cc1	-3	-1	-7	-1	2	16310*
O=C(NCc1ccc2c(c1)OCO2)c1cccc(S(=O)(=O)N2CCCC2)c1	2	5	1	2	1	5664
O=C(CCN1C(=O)S/C(=C\c2cccs2)C1=O)NC1=NCCS1	-6	5	0	0	3	2742
O=C(OCCN1C(=O)c2ccccc2C1=O)c1cc(S(=O)(=O)N2CCOCC2)ccc1F	9	-2	-2	0	i	4603
O=C(NC1CCCc2ccccc21)C1CCN(S(=O)(=O)c2ccccc2)CC1 (centres undefined)	1	2	-3	1	0	10345
CCC(C)(C)NC(=O)C(c1ccc(OC)cc1)N(CCOC)C(=O)CCC(=O)Nc1nccs1 (centres undefined)	3	0	-1	0	0	2163
CC(=O)N1CCN(c2cc(N3CCc4ccccc4C3)c(F)cc2[N+](=O)[O-])CC1	-8	7	-4	-5	-1	17226*
C/C(N)=C(/C#N)C(=O)COC(=O)COc1ccc(Cl)cc1C	2	3	-3	0	3	21745*
Cn1c2ccc(Cl)cc2c2nc3ccccc3nc21	18	-5	25	40*	0	4173
Cc1ccc(NC(=O)CCNS(=O)(=O)c2ccc3[nH]c(=O)oc3c2)cc1N(C)C	-2	4	-1	0	0	5546
O=c1c2ccccc2nc(SCc2cc(F)cc3c2OCOC3)n1Cc1ccco1	-8	-14	-3	-2	2	24180*
Cn1c(=O)c2c(ncn2CC(=O)Nc2ccccc2)n(C)c1=O	-1	1	1	0	-1	3256
O=C(CN(Cc1ccco1)C(=O)c1ccc(F)cc1F)Nc1ccccc1C(F)(F)F	4	3	-5	2	i	6714
CCC1Oc2ccc(C)cc2N(CC(=O)N(Cc2ccc3c(c2)OCO3)CC2CCCO2)C1=O (centres undefined)	-4	3	2	-2	0	24977*
c1ccc(Cn2nnc3c(N4CCN(Cc5ccc6c(c5)OCO6)CC4)ncnc32)cc1	-4	-3	-1	-1	0	24167*
